Screening data as filed in PubChem BioAssay.
Pin1 inh – inhibitors of human Pin1; actives 0.009% (n = 390,000); Q13526; AID 504891; Potency, µM (highest dose often 115 µM), for inactives: at the top dose activity, negative = inhibition, hits mostly inhibitors; Pin1 FP peptide displacement, HiFluor488, 10 min; active = well fitted inhibition curve with a large enough effect in the polarisation, with a control signal flat, not every such curve was filed as active; inconclusive = small, poorly fitted or top-dose-only effect, or effect the other way, or a change in a side signal; inactive = no such curve, though single readings can be large or run the other way; the % refers to the polarisation; note: % is set by controls: 0 for no effect and ±100 for the full control effect
Target sequence (Q13526 whole entry, looked up): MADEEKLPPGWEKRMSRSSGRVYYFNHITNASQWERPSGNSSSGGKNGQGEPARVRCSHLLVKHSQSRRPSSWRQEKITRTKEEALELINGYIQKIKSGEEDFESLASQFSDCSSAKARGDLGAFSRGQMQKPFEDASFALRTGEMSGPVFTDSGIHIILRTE
GLP1R inv ag – acts as inverse agonist at human GLP-1 receptor | AID 624417 | Potency, µM (series often up to 38.3 µM), for inactives: top-dose activity change, negative = inhibition, most hits filed as inhibitors | actives 1.6% (n = 410,000) | HEK293 GLP-1R CRE-luciferase, luminescence, 24 h; GLP-1R form is constitutively active | P43220; note: % is set by controls: 0 for no effect and ±100 for the full control effect; nearly all actives have a fitted effect of over 55% in size
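HEK293 cells stably co-expressing a cAMP-responsive luciferase reporter and constitutively active GLP-1R were seeded, incubated 12 h, then exposed to compounds for 24 h at 37 C. Luminescence was read 12 min after detection reagent; inverse agonists lower signal.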
GLP-1R agonist – activates the human GLP-1 receptor | P43220 | HEK293 GLP-1R CRE-luciferase, luminescence, 4-6 h; cells express a hypersensitive GLP-1R form | Potency, µM (highest dose often 45.6 µM), for inactives: top-dose activation, most hits filed as activators | actives 0.007% (n = 380,000); note: % of control where 0% means no effect
HEK293 tox – cytotoxicity counter-screen for GLP-1 receptor inverse agonists | actives 0.13% (n = 410,000) | HEK293 cAMP-luciferase reporter cells, luminescence, 24 h | Potency, µM (top dose mostly 38.3 µM), without a hit: at the top dose activity change, negative = inhibition, hits mostly inhibitors;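 note: loss of luciferase light is scored as toxicity; % is set by controls: 0 for no effect and ±100 for the full control effect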
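Here, cytotoxicity is scored as loss of luminescence. The MLSMR collection was tested on cells seeded in medium containing 10% Nu serum, with a 24 hr compound exposure preceded by 12 hours of culture.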
Tb PFK inh – T. brucei PFK enzyme inhibition | O15648 | T. brucei PFK, ADP-Glo luminescence | Potency, µM (titrated, usually from 57.5 µM), inactives show at the top dose activity, negative = inhibition, actives largely listed as inhibitors | actives 0.17% (n = 330,000);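 note: 0% = uninhibited 1x PFK enzyme wells and -100% = no-enzyme wells; nearly all actives have a fitted effect of over 60% in size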
Target sequence (O15648 whole entry, looked up): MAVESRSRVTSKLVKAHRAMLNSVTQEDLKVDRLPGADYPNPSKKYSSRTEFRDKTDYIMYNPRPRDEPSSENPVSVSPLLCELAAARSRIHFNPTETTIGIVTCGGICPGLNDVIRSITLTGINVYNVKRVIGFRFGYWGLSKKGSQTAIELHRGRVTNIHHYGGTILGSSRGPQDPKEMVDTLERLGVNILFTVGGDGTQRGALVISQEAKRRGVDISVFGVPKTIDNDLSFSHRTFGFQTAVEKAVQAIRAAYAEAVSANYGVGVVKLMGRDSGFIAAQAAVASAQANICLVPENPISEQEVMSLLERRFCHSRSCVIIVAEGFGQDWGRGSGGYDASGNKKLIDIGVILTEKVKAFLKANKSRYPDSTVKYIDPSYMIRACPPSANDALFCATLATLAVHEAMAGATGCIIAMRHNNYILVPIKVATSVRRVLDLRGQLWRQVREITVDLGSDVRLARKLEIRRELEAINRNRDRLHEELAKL
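Activity is normalized to no-enzyme wells (full inhibition) and 1.25 nM enzyme wells (no inhibition). Reaction: 0.5 mM F6P, 0.1 mM ATP, 45 min RT, ADP-Glo luminescence; concentration-response curves fitted and classed by quality.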
PGK inhibitor – T. brucei PGK inhibition. PGK/GAPDH coupled, Kinase-Glo luminescence, 60 min. Potency, µM (highest dose often 57.5 µM), for the others: top-dose activity change, negative = inhibition, actives largely listed as inhibitors. actives 0.043% (n = 380,000). P07378. AID 602233; note: % is set by controls: 0 for no effect and ±100 for the full control effect; nearly all actives have a fitted effect of over 60% in size
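Luminescent ATP detection (Kinase-Glo Plus) follows a 60-minute room-temperature incubation, with wells lacking PGK as controls. Buffer: 100 mM TEA (pH 7.6), 5 mM MgCl2, 0.01% Tween-20. Coupling enzyme GAPDH (100 nM final) supplies unstable 1,3-BPG in-well.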
* marks the source's active call; other numbers are inactive results; i = inactive; u = inconclusive; x = no result given; [ ] = remark or other dose. Only some compounds are listed: those with a hit (about 1.8% of all), similar ones and a draw of the others. Unless noted, calls come from the whole dose curve; as a rule, active = well fitted curve in the direction sought with a large enough effect; inconclusive = small, poorly fitted or top-dose-only effect, or another doubt; inactive = no such curve, though single readings can be large; an effect the other way counts as inactive or inconclusive. Potency is the fitted concentration of half-maximal effect.

SMILES	Pin1 inh	GLP1R inv ag	GLP-1R agonist	HEK293 tox	Tb PFK inh	PGK inhibitor
CN(Cc1ccccc1)S(=O)(=O)c1ccc(NC(=S)NC(=O)C2CCCCC2)cc1	4.4%	2.51µM*	3.2%	5.0%	10.2%	-8.5%
COc1ccc(Br)cc1/C=C/C(=O)c1ccc(NC(C)=O)cc1	3.1%	5.01µM*	-38.0%	-11.1%	-7.8%	0.5%
Fc1cc(F)cc(Nc2nc(NC3CCCC3)nc(C3CO3)n2)c1 (stereo not given)	3.5%	x	x	x	x	x
C=C(CC1([C@@H](NP(=O)(c2ccccc2)c2ccccc2)[C@H]2C[C@@H]2CCCC)CC1)c1ccccc1	-0.8%	2.51µM*	1.5%	8.9%	-6.6%	-9.3%
Cc1ccc(NC(=S)NC(NC(=O)c2ccco2)C(Cl)(Cl)Cl)cc1 (stereo not given)	-0.6%	u	-10.0%	-35.0%	14.0%	-0.6%
CN(CC(=O)N1CCc2ccccc21)S(=O)(=O)c1ccc(Cl)cc1	0.5%	u	3.1%	3.0%	-0.4%	x
COc1ccccc1C(=O)Nc1nnc(-c2ccc3c(c2)CCCC3)o1	-1.4%	u	-2.8%	11.2µM*	-4.0%	-5.7%
CCN(CC)CCOC(=O)c1ccc(NC(=O)CCCN2C(=O)S/C(=C/c3ccc(OC)cc3)C2=S)cc1	u	2.82µM*	-3.0%	u	18.3%	i
CC(=O)N1c2ccc(S(=O)(=O)NCCC(=O)Nc3ccc(Br)c(C)c3)cc2CC1C (stereo not given)	0.7%	-25.0%	x	0.2%	x	4.9%
CCOC(=O)c1cccc(NC(=O)C2CCCN(S(=O)(=O)c3cc(Br)cc4c3N(C(=O)CC)CC4)C2)c1 (stereo not given)	39.0%	8.8%	-1.2%	-4.4%	x	i
CCc1ccccc1NC(=O)C(NS(=O)(=O)c1ccc2c(c1)CCC(=O)N2)c1ccccc1 (stereo not given)	1.2%	12.9%	x	-0.1%	x	-7.7%
CCCCOC(=O)/C(=C/C=C/c1ccccc1)NC(=O)c1ccccc1	12.4%	-8.0%[7.66 µM]	15.7%	-0.9%[7.66 µM]	5.8%	2.0%
CCOc1ccc(S(=O)(=O)N(CC(=O)N2CCc3ccccc32)Cc2ccco2)cc1	23.4%	8.91µM*	-10.5%	-4.1%	1.9%	-1.5%
O=C(Nc1ccc(Cl)cc1)c1sccc1-n1cccc1	11.7%	4.47µM*	16.2%	1.6%	-0.7%	-10.6%
O=C(CNC(=O)Cn1ccc2ccccc2c1=O)NCCCN1CCN(c2cccc(Cl)c2)CC1	-2.9%	10µM*	-0.7%	11.4%	-4.4%	-5.9%
O=C(O)Cc1nnc(-c2cc3ccccc3[nH]2)s1	15.5%	x	x	x	x	x
COc1cc(CNC(=O)c2ccc3nc(CCc4ccccc4)oc3c2)cc(OC)c1OC	3.1%	11.2µM*	x	1.8%	x	8.6%
COc1ccccc1Nc1c2c(nc3ccc(NC(=O)/C=C/c4cccc(OC)c4OC)cc13)CCCC2	18.0%	u	x	u	x	-4.2%
Cc1ccc(NC(=S)/C(C#N)=C2/Nc3ccccc3S2)cc1	x	3.98µM*	-2.5%	u	x	-17.8%
COc1cc2c(=O)c(C(=O)c3ccc(C)c(C)c3)cn(Cc3ccccc3F)c2cc1OC	u	17.4%	x	-2.4%	x	-5.7%
CNC(=O)C1CCC(Cn2c(=O)c3sccc3n(Cc3cc(C)ccc3C)c2=O)CC1 (stereo not given)	-5.0%	7.4%	x	-15.6%	x	-23.3%
CCc1ccc(NC(=O)CN2CCN(C3CCCCC3)C(=O)C2=O)cc1	-3.7%	-21.3%	x	0.0%	x	-9.3%
CCOc1ccc(N(C)S(=O)(=O)c2ccc(C)c(C(=O)NCCc3ccc(OC)cc3)c2)cc1	7.8%	10µM*	-2.0%	-4.8%	-8.5%	3.5%
O=C(Cn1ncc2c3ccccc3n(Cc3ccc(F)cc3)c2c1=O)N1CCN(c2ncccn2)CC1	35.1%	12.6µM*	0.1%	-13.6%	0.5%	-3.9%
COc1cc(-c2nnc(SCC3(c4ccc(Br)cc4)OCCO3)o2)cc(OC)c1OC	-0.2%	3.98µM*	4.5%	9.3%	-1.4%	-7.2%
SMILES	Pin1 inh	GLP1R inv ag	GLP-1R agonist	HEK293 tox	Tb PFK inh	PGK inhibitor
O=C(CNc1ccc2ccccc2c1)N/N=C/c1ccc(OC(=O)/C=C/c2ccco2)cc1	1.5%	u	2.7%	-22.3%	0.0%	-0.4%
Cc1ccc(NS(=O)(=O)c2ccc3c(c2)N(C)C(=O)CO3)cc1C	4.5%	x	x	x	x	x
COc1cc(-c2nc3cnccn3c2Nc2ccc(C(C)C)cc2)ccc1O	1.0%	2.1%	0.7%	-13.2%	0.6%	-1.6%
Cc1ccc(NC(=O)C(C)n2nnc3sc4c(c3c2=O)CCCC4)cc1Cl (stereo not given)	39.9%	u	x	-0.9%	x	x
CC(C)c1cc(C(C)C)c(S(=O)(=O)N2c3ccccc3[C@@]3(Br)C[C@H]4C(=O)N[C@@H](Cc5ccccc5)C(=O)N4[C@@H]23)c(C(C)C)c1	38.6%	5.62µM*	-4.8%	5.0%	x	i
CCCCNc1c(-c2ccc(OC)c(SC(C)CC)c2)nc2ccc(Cl)cn12 (stereo not given)	-8.5%	0.6%	14.2%	20.0%	1.0%	-2.0%
COc1ccc(/C=C2\CCC(C3CCCC3)C2=O)cc1 (stereo not given)	-2.4%	19.4%	u	0.9%	0.8%	-4.6%
CC(=O)Nc1csc2ccccc12	1.3%	-11.6%	-1.5%	4.0%	-7.0%	-6.0%
COc1ccc(OC)c(NC(=O)CSc2nnc(C3CCCCC3)n2-c2ccccc2)c1	-4.9%	3.98µM*	6.1%	2.0%	-3.6%	-5.6%
OCCCn1c(CCCNc2nc(-c3cccc(Br)c3)cs2)nc2cc(Cl)c(N3CCCCC3)cc21	46.8%	10µM*	-10.2%	3.4%	-4.3%	1.9%
Cc1ccc(NC(=O)CC2Nc3ccccc3NC2=O)cc1Cl (stereo not given)	21.4%	10µM*	-22.9%	-4.3%	-2.5%	-2.7%
COc1c2occc2c(OC(C)=O)c2c(=O)cc(C)oc12	2.6%	10µM*	9.8%	-15.1%	-9.3%	-3.4%
O=C(CC(c1ccccc1)c1ccccc1O)NCc1ccco1 (stereo not given)	1.3%	u	-7.7%	-7.4%	-8.1%	-3.2%
O=C(Nc1ccccc1C(=O)OCc1cc(=O)n2c3c(sc2n1)CCCC3)c1cccc(Cl)c1	-12.3%	10.6%	x	24.0%	x	i
Cc1cc(C)nc(OC(C(=O)O)C(OCCc2ccccc2)(c2ccc(F)cc2)c2ccc(F)cc2)n1 (stereo not given)	-18.4%	10µM*	-6.0%	-31.5%	-4.6%	-2.4%
CCC(=O)NC(c1cccc(C)c1)c1cc(Cl)c2cccnc2c1O (stereo not given)	2.2%	x	x	x	x	x
CCCCNC(=O)COC(=O)c1c2c(nc3ccccc13)/C(=C\c1cccs1)CC2	u	6.31µM*	13.2%	i	x	6.6%
CN(C)CC/C=C1/c2ccc(F)cc2Sc2ccc(Cl)cc21	-9.0%	u	6.9%	u	x	i
Cc1sc2c(c1C)c(=O)n(CCc1ccccc1)c(=O)n2Cc1ccc(C(C)(C)C)cc1	2.7%	-1.3%	x	4.2%	x	x
